Drawing on PubChem BioAssay AID463173 (ICCB-Longwood Screening Facility, Harvard Medical School, 2010), this text covers survival for 64 molecules.

In all, about 52,000 compounds went through this assay and about 4,300 (8.3%) were called active. The sample holds actives, similar compounds and a random draw of the others, so the mix is not that of the screen. Cut-off read from the data, not from the text of the source: active = survival mostly below about 52% (no sharp cut-off); inactive = mostly above about 56%.

The assay relates to DeltatarO mutant. In words: growth inhibition of S. aureus wild type versus tarO mutant, primary screen, teichoic acid synthesis inhibitors, RN4220, OD600 (AID 463173). To be noted: OD600, 18 h, active compounds read low, screened at 18.75 µg/mL (by protocol).
For the molecule `O=c1c(N2CCc3ccccc3C2)csc2ccc(Br)cc12`, the survival is 78% (inactive).
Then `O=C1c2oc3ccc(F)cc3c(=O)c2C(c2cccc([N+](=O)[O-])c2)N1CCCN1CCOCC1` (centres undefined), with 84% (inactive); and `Cc1cccc(N2CCN(C(=O)CCc3c(C)nc4ncnn4c3C)CC2)c1C`, with 79% (inactive); and `CC(=O)Nc1ccc(NC(=O)C2CCN(S(=O)(=O)c3ccc4c(c3)CCCC(=O)N4)CC2)cc1`, with 85% (inactive).
In the case of `CC(C)(C)NC(=O)CCSc1nc(-c2ccc3c(c2)OCO3)cc(C(F)(F)F)n1` it was 15% (active); in that of `CCOc1ccc(NC(=O)Cn2ncc3c2-c2cc(C)ccc2OC3)cc1`, 73% (inactive).
On to `COc1ccc2cc3cc(C(=O)NCc4ccc(C)cc4)oc3nc2c1`, for which the survival was 83% (inactive).
Regarding `CCOC(=O)C1CCN(C(=O)CN(c2cc(Cl)ccc2OC)S(C)(=O)=O)CC1`, the survival is 95% (inactive).
`CCN(c1cc(C)cc(C)c1)S(=O)(=O)c1nnc(NC(=O)c2cccs2)s1`: the survival was 25% (active).
With `CCOc1ccc(NC(=O)c2ccc(F)c(S(=O)(=O)N(CC)Cc3ccccc3)c2)cc1`, the survival is 78% (inactive).
In the case of `O=S(=O)(NCCc1csc2nc(-c3ccc(Cl)cc3)nn12)c1cccs1` it was 84% (inactive); in that of `Cc1cccc(-c2noc(-c3ccc(N4CCCC4)c([N+](=O)[O-])c3)n2)c1`, 82% (inactive); in that of `CN1C(=O)Cc2cc(S(=O)(=O)CCC(=O)N3CCN(c4ccc(Cl)cc4)CC3)ccc21`, 86% (inactive).
In the case of `CCc1nn2c(-c3ccccc3OC)ccnc2c1-c1ccccc1` it was 0% (active); in that of `CCOc1nc(-c2ccccc2)ccc1-c1noc(-c2ccc(C)cc2)n1`, 110% (inactive).
In the case of `Cc1ccc2sc(N(Cc3cccnc3)C(=O)CCS(=O)(=O)c3ccccc3)nc2c1C` it was 6% (active); in that of `CCN1CCSc2ccc(C(=O)NCc3cccc(F)c3)cc21`, 61% (inactive).
Regarding `CCN(C(=O)CSc1nnc(Cn2nnc3ccccc32)o1)c1nc(-c2ccccc2)cs1`, the survival was 80% (inactive).
Then `CCOc1ccc(CCNC(=O)c2ccc(CSCc3ccccc3C)o2)cc1OCC`, with 112% (inactive); and `CCc1cccc(NC(=O)CCc2c(C)nc3c(c2C)c(=O)n(C)c(=O)n3C)c1`, with 93% (inactive).
For the molecule `COc1ccc(C(=O)NCc2ccc3c(c2)CCN3C(=O)c2ccccc2)cc1`, the survival is 84% (inactive).
In the case of `CCCSc1ncc(Cl)c(C(=O)Nc2sc(C(C)=O)c(C)c2C(=O)OCC)n1` it was 51% (inactive); in that of `Cc1ccccc1NS(=O)(=O)c1ccc2c(c1)NC(=O)CCS2`, 64% (inactive).
Regarding `CC(C)c1cccc(C(C)C)c1NC1=NS(=O)(=O)c2ccccc21`, the survival is 76% (inactive).
Consider `COc1ccc(-c2nc3ccccc3s2)cc1NC(=O)c1ccc(C#N)cc1F`, for which the survival is 168% (inactive).
Then `CCc1ccccc1NC(=O)C1(S(=O)(=O)c2ccc(Cl)cc2)CC1`, with 90% (active); and `CCCCOc1ccc(C(=O)OCC2CCCN3CCCCC23)cc1OC` (centres undefined), with 107% (inactive).
For `COCCNc1ccc(-c2nc(-c3ccccn3)no2)cc1[N+](=O)[O-]`, the survival is 43% (active).
Regarding `O=C(NCc1ccc(Cl)cc1)NCc1noc2ccccc12`, the survival is 41% (inactive).
In the case of `CCOC(=O)Cn1c(=O)c2c(nc(N3CCOCC3)n2Cc2ccccc2)n(C)c1=O` it was 43% (active); in that of `C(=N\N1CCN(c2ccccn2)CC1)/c1ccco1`, 100% (inactive).
Then `COc1cccc2sc(NC(=O)c3ccc4c(c3)OCCO4)nc12`, with 88% (inactive); and `CCCNS(=O)(=O)c1cc(-c2nn3c(C)nnc3c3ccccc23)ccc1C`, with 61% (inactive); and `COc1ccc(Cl)cc1NC(=O)Cn1c(=O)n(Cc2nc(C)no2)c(=O)c2ccccc21`, with 83% (inactive).
Then `O=S(=O)(Nc1cccc(-c2ccc(N3CCCC3)nn2)c1)c1ccc(F)c(C(F)(F)F)c1`, with 71% (inactive).
In the case of `O=C(NCCc1nc2ccccc2n1Cc1ccc(F)cc1)c1ccco1`, the survival was 47% (inactive).
In the case of `Cc1ccc(OCCCSc2nc(-c3ccc(C(C)(C)C)cc3)nc3cc(=O)[nH]n23)cc1C` it was 58% (inactive); in that of `CCC(C(=O)Nc1cc(F)ccc1F)n1nc(C)c2c(C)n(-c3ccc(C)cc3)nc2c1=O` (centres undefined), 87% (inactive).
Then `Cc1ccc(CSc2ncc(Cl)c(C(=O)Nc3sc4c(c3C(N)=O)CCCC4)n2)cc1`, with 105% (inactive).
Then `Cc1ccccc1CSc1nc2cccnc2n1Cc1ccc(C(=O)NCCc2cccs2)cc1`, with 47% (active).
Consider `N#CN=C(N)CSc1nc(-c2ccccc2)cc(-c2ccccc2)c1C#N`, for which the survival was 56% (inactive).
Then `O=C(NCCCN1CCN(c2ccccc2F)CC1)c1nnc(Cc2ccc(Cl)cc2Cl)o1`, with 80% (inactive); and `CC1=C(C(=O)Nc2ccccc2)C(c2ccccc2Cl)n2ncc(C(=O)Nc3cccc(C)c3)c2N1` (centres undefined), with 88% (inactive); and `COc1ccccc1C(=O)Nc1nnc(SCc2cc(=O)c3cc(Cl)ccc3[nH]2)s1`, with 62% (inactive).
Then `COc1ccc(NC(=O)CN2C(=O)CCn3nc(-c4cccn4C)cc32)cc1`, with 81% (inactive).
Then `COc1ccc(CC(=O)Nc2sc3c(c2C(=O)Nc2cccc(C)c2)CCCCC3)cc1`, with 43% (active).
For `CCc1ccc2nc(SCC(=O)N3CC(=O)Nc4ccccc43)c(C#N)cc2c1`, the survival is 107% (inactive).
For the molecule `CC1CCN(C(=O)c2cc(-c3ccc(Br)cc3)on2)CC1`, the survival is 51% (inactive).
Then `Cc1ccc(-c2nc3ncccn3c2Nc2ccc3c(c2)OCCO3)cc1`, with 79% (inactive); and `CCCN1C(=O)c2[nH]nc(-c3ccccc3O)c2C1c1cccc(OCc2ccccc2)c1` (centres undefined), with 8% (active); and `c1ccc(-c2nnc(SCc3cccnc3)o2)cc1`, with 54% (active).
For the molecule `COc1ccc(-c2cc(C(=O)OCC(=O)c3ccc(C)cc3)c3cccc(Cl)c3n2)cc1`, the survival was 65% (inactive).
In the case of `O=c1cc(Nc2cccc(Br)c2)[nH]c(=O)[nH]1` it was 68% (inactive).
On to `CCCCN1C(=O)c2[nH]nc(-c3ccccc3O)c2C1c1ccc(OCc2ccccc2)cc1` (centres undefined), for which the survival is 43% (active).
For `COc1ccc(-c2cc(C(F)F)nc(-n3nc(C)cc3C)n2)cc1`, the survival is 91% (inactive).
Then `COc1ccc(CCNC(=O)c2cc(Sc3cccc(Cl)c3)nc3ccccc23)cc1OC`, with 89% (inactive); and `CC(=O)OC1CC(C)N(C(=O)c2ccccc2)c2ccc(C)cc21` (centres undefined), with 67% (inactive).
Then `Cc1ccc(C)c(NC(=O)C(CC(C)C)N2Cc3ccccc3C2=O)c1` (centres undefined), with 134% (inactive); and `COc1ccc(-c2csc3nc(-c4ccccc4)oc(=O)c23)cc1OC`, with 115% (inactive); and `COC(=O)c1c(NC(=O)CCCOc2ccc(C(C)(C)C)cc2)sc2c1C(C(=O)OC)CC2` (centres undefined), with 3% (active).
In the case of `O=c1oc2cc(O)ccc2cc1-c1nc(-c2ccc(Cl)c(Cl)c2)cs1` it was 101% (inactive).
As for `Cc1nc(-c2ccccc2)sc1CCNC(=O)C(=O)Nc1ccc(F)c(Cl)c1`, the survival was 6% (active).
Then `Cc1ccccc1NS(=O)(=O)c1nnc(NC(=O)c2ccccc2C)s1`, with 76% (inactive); and `CCC(=O)N(Cc1nc2ccccc2c(=O)[nH]1)Cc1ccccc1OC`, with 90% (inactive).
